Screening data as filed in PubChem.
12-LOX inh: Primary qHTS assay for inhibitors of human arachidonate 12S-lipoxygenase (ALOX12): Round 2; Polyunsaturated fatty acid lipoxygenase ALOX12 (Homo sapiens), P18054; AID 1671190, 2021; purified 12hLO, xylenol orange hydroperoxide absorbance; Potency, µM (doses to about 108 µM), for inactives: at the highest dose activity change, negative = inhibition, actives largely listed as inhibitors; hit rate 1.1% among 580,000; note: % is set by controls: 0 for no effect and ±100 for the full control effect
Target sequence (P18054 whole entry, looked up): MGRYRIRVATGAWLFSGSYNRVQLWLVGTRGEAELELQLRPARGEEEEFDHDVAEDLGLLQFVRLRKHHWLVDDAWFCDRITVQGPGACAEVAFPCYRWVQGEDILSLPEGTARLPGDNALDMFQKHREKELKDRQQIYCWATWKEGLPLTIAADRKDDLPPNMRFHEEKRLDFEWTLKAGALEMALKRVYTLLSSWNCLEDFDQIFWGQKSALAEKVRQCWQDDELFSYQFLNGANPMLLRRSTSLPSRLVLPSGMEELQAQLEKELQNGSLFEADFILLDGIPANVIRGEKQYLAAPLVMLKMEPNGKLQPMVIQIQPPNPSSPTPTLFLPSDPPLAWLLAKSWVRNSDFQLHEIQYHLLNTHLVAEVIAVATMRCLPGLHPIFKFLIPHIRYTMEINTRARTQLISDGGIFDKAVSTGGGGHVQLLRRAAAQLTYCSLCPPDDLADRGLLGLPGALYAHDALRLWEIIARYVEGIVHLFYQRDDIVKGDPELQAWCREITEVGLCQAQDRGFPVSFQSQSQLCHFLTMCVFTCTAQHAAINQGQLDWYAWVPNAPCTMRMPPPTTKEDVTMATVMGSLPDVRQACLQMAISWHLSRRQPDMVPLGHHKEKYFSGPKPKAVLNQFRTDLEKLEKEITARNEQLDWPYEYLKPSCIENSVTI
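Purified human 12hLO at 150 nM in 25 mM Hepes, 0.01% Triton X-100, pH 7.0, preincubated 15 min at room temperature with compound. Reaction started with 40 uM arachidonic acid, 30 min at room temperature. Hydroperoxide measured by Fe-xylenol orange, 573/405 nm absorbance ratio.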
HepG2 tox: qHTS for Inhibitors of TGF-b: Cytotox Counterscreen | HepG2 CAGA-GFP viability, ATP luminescence, 18 h | Potency, µM (top dose mostly 46.1 µM), for the others: at the highest dose activity change, negative = cytotoxicity, actives largely listed as cytotoxic | hit rate 0.76% among 410,000 | AID 588856, 2011
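CellTiter-Glo luminescence gave cytotoxicity after 18 hours at 37 degrees C. The cells were HepG2 CAGA-GFP in 1% FBS DMEM, stimulated with 500 pg/mL TGF-beta after compound addition. %Activity was normalised to no-cell wells (complete cell-killing) and DMSO (no toxicity), and curves were fitted and classified.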
TGFb inhibitor: qHTS for Inhibitors of TGF-b; HepG2 CAGA-GFP TGF-b/SMAD3 reporter, GFP fluorescence, 18 h; TGF-beta stimulated, 500 pg/mL final; Potency, µM (doses to about 46.1 µM), without a hit: top-dose activity, negative = inhibition, usual class: inhibitors; hit rate 1.2% among 410,000; AID 588855, 2011; note: % is set by controls: 0 for no effect and ±100 for the full control effect; nearly all actives have a fitted effect of over 65% in size
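HEPG2 CAGA-GFP cells (1000/well, DMEM with 1% FBS) were pre-incubated 2 h at 37 degrees C, given compound by pin tool, then stimulated with TGF-beta at 500 pg/mL final for 18 h before per-cell GFP fluorescence imaging.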
ATXN2 expr inh: Primary qHTS for Inhibitors of ATXN expression; HEK-293 ATXN2-luciferase reporter, luminescence, 24 h; Potency, µM (series often up to 57 µM), inactives show top-dose activity change, negative = inhibition, most hits filed as inhibitors; hit rate 0.72% among 360,000; AID 1745845, 2022; note: % is set by controls: 0 for no effect and ±100 for the full control effect; nearly all actives have a fitted effect of over 55% in size
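qHTS (up to 57 uM final) was run with 24 h compound exposure of reporter cells at 37 °C. Each well was multiplexed: SteadyGlo luminescence measured ATXN2-luciferase expression after a fluorogenic Gly-Phe-AFC viability readout (25 uM final).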
ATXN viability: Viability Counterscreen for Primary qHTS for Inhibitors of ATXN expression; Potency, µM (highest dose often 56.7 µM), usual class: cytotoxic; AID 651635, 2014; hit rate 0.49% among 400,000; S2 cells (HEK-293 line with an ATXN2-luciferase reporter) viability, CellTiter-Fluor protease fluorescence, 24 h; note: nearly all actives have a fitted effect of over 40% in size
* marks the source's active call; other numbers are inactive results; i = inactive; ? = inconclusive; · = no result shown; ! = a repeat was not active; [ ] = dose if it differs, or a comment. Shown are actives, neighbours in structure and some others; about 2.7% of the full set was active somewhere. Calls come from the whole dose curve; as a rule, active = well fitted curve in the direction sought with a large enough effect; inconclusive = small, poorly fitted or top-dose-only effect, or another doubt; inactive = no such curve, though single readings can be large; an effect the other way counts as inactive or inconclusive. Potency is the fitted concentration of half-maximal effect.

SMILES	12-LOX inh	HepG2 tox	TGFb inhibitor	ATXN2 expr inh	ATXN viability
COc1ccccc1CNC(=O)CCC[C@H]1NC[C@@H]2C[C@H]1CN(Cc1ccccc1)C2	10µM*	·	·	·	·
CC(C)(C)c1ccc(/C=C(\c2nc3ccccc3[nH]2)S(=O)(=O)c2ccccc2)cc1	·	-51%	16µM*	16µM*	20µM*
CCOC(=O)/C(=C\c1ccc(Cl)cc1)c1nc2sc(C)c(C)c2c(=O)[nH]1	?	8.9µM*	?	?	·
CCCC(=O)NC(c1cccs1)c1cc([N+](=O)[O-])c2cccnc2c1O (stereo not given)	18µM*	-18%	-32%	?	?
O=C1CC2CCN(C(=O)c3ccccc3)CC2CCN1 (stereo not given)	50µM*	·	·	·	·
COc1ccc(CNS(=O)(=O)CCNCc2ccccc2OC)cc1	2%	-18%	-11%	-5%	i
CC(C)OCc1cc(CN2CCN(c3ccccc3)CC2)c(O)c2ncccc12	?	-36%	2.2µM*	1.3µM*	?
COc1ccccc1NC(=O)CSc1nnnn1-c1ccccc1OC	-2%	1%	9%	-9%	i
Nc1ccc2c(c1)[nH]c(=O)c1ccccc12	0%	-3%	-16%	1%	i
CC1CCCCN1CCNC(=O)c1ccc2c(=O)n(Cc3ccc(Cl)cc3)c(=S)[nH]c2c1 (stereo not given)	?	13µM*	?	?	i
COc1ccc(CCN(C)CCc2ccc(OC)c(OC)c2)cc1OC	5%	-17%	3%	-8%	i
Cc1nn(Cc2c(F)c(F)c(F)c(F)c2F)c(C)c1NC(=O)c1cccc(COc2ccccc2Cl)c1	2%	-43%	-23%	?	i
CCCCCCn1c2c(c(=N)c3c1CCC3)CCC2	-10%	-8%	?	8.9µM*	i
O=C(CSc1nc2nc[nH]c2c(=O)[nH]1)NCc1ccccc1	0.56µM*	·	·	·	·
O=C(N/N=C/c1ccc(OCCCOc2ccccc2Cl)cc1)c1ccccc1	-8%	·	·	·	·
CN(CC(=O)N1CCN(Cc2ccccc2)CC(O)C1)C1CCCC1 (stereo not given)	17%	·	·	·	·
Cc1cc(NCCCCCCCNc2cc(C)nc3cc([N+](=O)[O-])ccc23)c2ccc([N+](=O)[O-])cc2n1	?	-117%	8.9µM*	?	21µM*
Cn1c(-c2cc3c(C(F)(F)F)nn(C)c3s2)n[nH]c1=S	?	4%	-1%	-2%	i
CCCCCCCCCn1ccc(=N)cc1	79%	-3%	?	2.1µM*	i
Cc1ccc(S(=O)(=O)N2CCCN(S(=O)(=O)c3ccc(C(F)(F)F)cc3)CC2)cc1	-25%	-34%	?	-16%	i
COc1ccc(C2=CC(c3cccc(C)c3)n3nnnc3N2)cc1 (stereo not given)	1%	0%	-15%	-3%	·
COc1cc(OC)c2ccc(=O)oc2c1C(CCN1CCCC1)c1ccc2c(c1)OCO2 (stereo not given)	3%	-14%	-7%	5%	14µM*
CN(Cc1ccnc2ccccc12)C(=O)c1cn(Cc2ccc(Cl)cc2)nn1	-19%	·	·	·	·
Cn1nc([N+](=O)[O-])nc1S(C)(=O)=O	-3%	20µM*	13µM*	?	?
CS(=O)(=O)c1nc(-c2ccccc2)cc(C(F)(F)F)n1	-3%	13µM*	?	?	·
SMILES	12-LOX inh	HepG2 tox	TGFb inhibitor	ATXN2 expr inh	ATXN viability
CCOC(=O)c1cc2c(ccn2C)n1CC(=O)N1CCC(Cc2ccccc2)CC1	?	-33%	11µM*	0%	?
COc1cc(/C=C(\C#N)c2ccccn2)ccc1OCC(=O)Nc1cccc(C(F)(F)F)c1	9%	17%	26%	-19%	i
CC(C)Nc1ccc(Nc2ccnc3cc4ccccc4cc23)cc1	?	11µM*	?	?	·
CC(/C=N/n1c(-c2ccc(Cl)cc2)n[nH]c1=S)=C\c1ccco1	32µM*	-7%	-20%	-9%	i
C=Cc1ccc(COc2ccc3c(=O)c(-c4ccccc4OC)coc3c2)cc1	33%	·	·	·	·
CCN(CC)c1ccc(NC(=O)c2ccccc2Br)cc1S(=O)(=O)Nc1ccccc1OC	35µM*	-11%	-10%	-9%	i
CC(c1ccc(S(C)(=O)=O)cc1)N(C)C(=O)CCc1ncc(-c2ccccc2Cl)o1 (stereo not given)	19%	·	·	·	·
COCCCNC(=O)c1ccc2c3c(onc13)-c1ccccc1C2=O	·	-107%	3.2µM*	?	·
Cc1cnc(CNc2nc(-c3ccccc3C)nc3ccccc23)cn1	-27%	·	·	·	·
O=[N+]([O-])c1ccc(NC(c2ccccc2)c2ccc3cccnc3c2O)cc1 (stereo not given)	?	-1%	-7%	2.8µM*	i
O=C(/C=C/c1cccnc1)c1cc2ccc1CCc1ccc(cc1)CC2	22%	·	·	·	·
CC(OC(=O)c1cc[n+]([O-])cc1)C(=O)c1ccc(C(C)(C)C)cc1 (stereo not given)	-20%	·	·	·	·
CCC(=O)NC(c1ccccc1OC)c1ccc2cccnc2c1O (stereo not given)	·	3.5µM*	2.5µM*	?	?
COC(=O)[C@@]1(Cc2ccc(OC)cc2)[C@@H]2C(=CC(=O)[C@H]2CC(=O)C(=O)N2CCCC2)CN1C(=O)c1ccccc1	·	-46%	?	?	28µM*
CCOc1ccc(OCCCC(=O)N2CCN(S(=O)(=O)c3ccc(Cl)cc3)CC2)cc1	45µM*	-2%	6%	-4%	i
O=C(Nc1oc2ccccc2c(=O)c1-c1ccc(Cl)cc1)c1ccc([N+](=O)[O-])cc1	-28%	·	·	·	·
O=C(C1CC1)N1CC2(CCCN2Cc2cccnc2)Cc2ccccc21 (stereo not given)	-9%[6.33 µM]	·	·	·	·
Cc1cc(Cl)cc(Cl)c1OCCOc1cccc2cccnc12	157%	-49%	11µM*	-7%	i
COc1ccc(CCNC(=O)c2c([S-])n(-c3ccc(C)cc3)c3cccc[n+]23)cc1	35µM*	-27%	?	-2%	?
Cc1cccc(/C=N/NC(=O)c2ccc(NC(=O)c3ccc(Cl)cc3)cc2)n1	1%	-69%	13µM*	-23%	i
O=C1CC(NNc2ccccc2)C(=O)N1c1ccc(N2CCCCC2)cc1 (stereo not given)	6.3µM*	0%	0%	-5%	i
Cc1ccc(S(=O)(=O)c2ccc([N+](=O)[O-])o2)cc1	-17%	-100%	10µM*	6.7µM*	11µM*
COc1ccc(NC(=O)Cc2ccc3c(c2)OCCCO3)cn1	-22%	·	·	·	·
CC1CC(=O)Nc2cc(S(=O)(=O)NCCc3cccs3)ccc2S1 (stereo not given)	4%	·	·	·	·
O=C(NC(NC(=S)Nc1ccc(Cl)c(Cl)c1)C(Cl)(Cl)Cl)c1ccco1 (stereo not given)	2.8µM*	-43%	?	?	i
